Among all 350,000 compounds or so, about 31,000 (8.9%) were called active. Inconclusive results (about 15%) are left out. The list comes from a sample in which actives are over-represented; it also holds similar structures and randomly drawn compounds. Where a call stands in place of a potency, no number is given. A number with no mark means an inactive call. Calls follow the shape of the dose curve; as a rule, active = well fitted inhibition curve with a large enough effect; inconclusive = small, poorly fitted or top-dose-only effect; inactive = no such curve, though single readings can be large or run the other way.
Potency is read from the fitted curve at half-maximal effect.

The target of the assay is Histone-lysine N-methyltransferase EHMT2 (Homo sapiens) (UniProt Q96KQ7). As to the kind of experiment: qHTS Assay for Inhibitors of Histone Lysine Methyltransferase G9a. Also: nearly all actives have a fitted effect of over 75% in size. Conditions: G9a H3K9 monomethylation, AlphaScreen, 2 h; series mostly up to 59 µM. A digest of the protocol: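 AlphaScreen detection with an anti-monomethyl H3K9 antibody quantified product after a 2 h room-temperature reaction containing 500 nM biotinylated H3K9 peptide, 20 µM SAM and 20 nM enzyme, which had been preincubated 15 min with compound.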
Sequence of Histone-lysine N-methyltransferase EHMT2 (Homo sapiens) (Q96KQ7 913-1193 limits assumed): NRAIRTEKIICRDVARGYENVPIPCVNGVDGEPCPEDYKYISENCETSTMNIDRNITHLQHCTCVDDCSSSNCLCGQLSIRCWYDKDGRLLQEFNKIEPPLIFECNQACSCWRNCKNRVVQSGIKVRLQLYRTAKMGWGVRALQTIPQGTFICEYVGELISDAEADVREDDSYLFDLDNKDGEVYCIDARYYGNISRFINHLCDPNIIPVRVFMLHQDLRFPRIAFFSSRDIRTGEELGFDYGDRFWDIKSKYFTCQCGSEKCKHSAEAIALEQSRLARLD
Take `COC(=O)CN1C(=O)C(C)(C)Oc2ccc(C(=O)Nc3cccc(OC)c3)cc21`: the Potency entry is “inactive”.

On to `CC(C)C(NC(=O)c1c(F)cccc1F)C(=O)NCc1ccncc1` (stereo unspecified), for which the Potency entry is “inactive”.

Regarding `Cc1csc2nc(COC(=O)c3ccccc3NC(=O)c3ccccc3Cl)cc(=O)n12`, the Potency entry is “inactive”.

On to `Cc1ccc(C)c(N2CCN(C(=O)Cn3nc(C)c4sc5ccccc5c4c3=O)CC2)c1`, for which the Potency was 12.6 µM (active).

Regarding `Cc1ccc(-c2csc(NC(=O)c3cnccn3)n2)cc1C`, the Potency result was “inactive”.

As to `CCCC1C(=O)N2C(N(C)C)=Nc3ccc(C)cc3N2C1=O` (stereo unspecified), the Potency is 3.55 µM (active).

Consider `CC(C)(C)c1cc(C(=O)NCc2cccnc2)ccn1`, for which the activity, negative = inhibition was 17.8% [at 0.501 µM].

For the molecule `Cc1noc(/C=C/c2ccco2)c1S(=O)(=O)N1CCC(C(=O)N2CCc3ccccc32)CC1`, the Potency was 44.7 µM (active).

Turning to `Oc1ccc2ccccc2c1N=Nc1nccs1`, the activity, negative = inhibition was 12.3% [at 0.501 µM].

On to `CC1(C(=O)NCCc2c[nH]c3ccccc23)C=CC2(CCCCC2)N1C(=O)c1ccccc1` (stereo unspecified), for which the Potency was 79.4 µM (active).

Take `CCOc1cccc(-c2nnc(SCC(=O)NC3CC3)n2C)c1`: the Potency result was “inactive”.

For `CN1CCN(c2nc(Nc3ccc(O)cc3)nc3ccccc23)CC1`, the Potency is 25.1 µM (active).

On to `O=C1CCCN1C(=O)COc1ccc([N+](=O)[O-])cc1`, for which the Potency result was “inactive”.

`Cc1cccc(NC(=O)c2ccc(COc3ccccc3[N+](=O)[O-])o2)n1`: the activity, negative = inhibition is -23.8% [at 102 µM].

`Oc1ccc(N=Nc2nccs2)c(O)c1`: the Potency was 44.7 µM (active).

As for `FC(F)(F)c1nnc2sc(-c3ccco3)nn12`, the Potency entry is “inactive”.

For `CCOC(=O)C1CN(S(=O)(=O)c2ccc(OC)cc2)c2cc(Cl)ccc2O1` (stereo unspecified), the Potency result was “inactive”.

As to `Cc1cccc(C)c1OCC(=O)NC(Cc1c[nH]c2ccccc12)C(=O)O` (stereo unspecified), the Potency entry was “inactive”.

As to `O=C(CCCN=C1NS(=O)(=O)c2ccccc21)OCC(=O)c1ccc(F)c(F)c1`, the Potency is 44.7 µM (active).

Take `COc1ccc(OC)c(C(c2nnnn2C(C)(C)C)N2CCc3ccccc3C2)c1` (stereo unspecified): the Potency is 50.1 µM (active).

As to `CCOC(=O)c1ccc(CSc2nnc3cc(C)c4ccccc4n23)cc1`, the Potency entry was “inactive”.

For the molecule `CCOC(=O)c1c(NC(C)=O)sc2c(O)c(Br)ccc12`, the Potency is 1.58 µM (active).

As for `COC(=O)C1=NN(c2ccccc2)C2C(=O)N(c3ccccc3OC)C(=O)C12` (stereo unspecified), the Potency entry is “inactive”.

For the molecule `O=C(c1ccc2c(c1)N(Cc1ccccc1F)C(=O)c1ccccc1S2(=O)=O)N1CCOCC1`, the Potency result was “inactive”.

Turning to `Cc1cccc2c(=O)cc(CSc3ccccc3NC(=O)C(C)C)[nH]c12`, the Potency entry is “inactive”.

In the case of `COc1ccc(C(=O)C2CCCN(S(=O)(=O)c3cccc(C)c3)C2)c(C)c1` (stereo unspecified), the Potency entry is “inactive”.

For the molecule `Cc1ccc(C)c(N2CCN(C(=O)Cc3c(C(=O)O)c(C)cn3C)CC2)c1`, the Potency result is “inactive”.

Regarding `Cn1c(SCC(=O)N2CCCCC2)nc2c(c1=O)SCC2`, the Potency result is “inactive”.

On to `c1nc(COc2nsnc2N2CCOCC2)cs1`, for which the activity, negative = inhibition is 15.5% [at 2.33 µM].

In the case of `CCc1cc(=O)oc2c(C)c(OCC(=O)NCCN3CCOCC3)ccc12`, the Potency result is “inactive”.

As for `CCn1c2ccccc2c2nnc(N3CCN(c4cc(C)ccc4C)CC3)nc21`, the Potency result was “inactive”.

With `O=C(CP(=O)(c1ccccc1)c1ccccc1)N1CCOCC1`, the Potency entry was “inactive”.

Consider `CCOC(=O)c1ccc(NC(=O)c2ccc(NC(=O)C3CCCO3)cc2)cc1` (stereo unspecified), for which the activity, negative = inhibition was 10.1% [at 102 µM].

`O=C(COc1ccccc1Cl)Nc1ccc2nc(SCC(=O)N3CCCC3)sc2c1`: the Potency entry is “inactive”.

As for `O=C(COC(=O)c1cccs1)NCc1cccs1`, the Potency result is “inactive”.

`CCOc1ccccc1NC(=O)CSc1ncc(S(=O)(=O)c2ccc(C(C)(C)C)cc2)c(=O)[nH]1`: the Potency result is “inactive”.

With `COc1ccc(Cn2c(=S)[nH]c3cc(C(=O)N4CCCCC4)ccc3c2=O)cc1`, the Potency result was “inactive”.

As to `O=C(Nc1nc2ccccc2s1)c1ccc2c(c1)OCO2`, the Potency entry is “inactive”.

With `Cn1c(=O)c2c(n3c4ccccc4nc13)NC(=O)CC2c1cccc(Cl)c1` (stereo unspecified), the Potency entry was “inactive”.

Turning to `CCCC(=O)Nc1ncnc2c1ncn2[C@@H]1O[C@@H]2OP(=O)(O)OC[C@H]2[C@H]1OC(=O)CCC`, the Potency result was “inactive”.

As for `C=CCOc1c(CNn2cn[nH]c2=S)cccc1OC`, the Potency was 20 µM (active).

For `NC(=S)c1ccc(C(N)=S)o1`, the Potency is 44.7 µM (active).

As to `Cc1ccc(OCC(=O)Nc2ccccc2C(=O)NC2CC2)cc1`, the activity, negative = inhibition is 16.8% [at 12.7 µM].

Take `Brc1ccc(OCCn2ccnc2)cc1`: the Potency result is “inactive”.

On to `Cc1cccc(CSc2nnc(NC(=O)CSc3nnc(C)s3)s2)c1`, for which the Potency result was “inactive”.

In the case of `COc1cc2nc(SCc3ccc(F)cc3)n3nc(CCn4c(C)nc5ccccc54)nc3c2cc1OC`, the Potency result was “inactive”.

Take `Cc1ccc(CNC(=O)Cn2cnc(S(=O)(=O)N3CCCCC3)c2)o1`: the Potency entry is “inactive”.

Consider `O=C(CC(c1cccs1)N1Cc2ccccc2C1=O)Nc1ccc(F)c(F)c1` (stereo unspecified), for which the Potency result is “inactive”.

On to `Nc1ccc(C(=O)NCc2ccccc2)cc1`, for which the Potency entry is “inactive”.

Consider `Cc1ccc(N(CC(=O)NCC2CCCO2)C(=O)CNS(=O)(=O)c2ccc(Cl)cc2)cc1` (stereo unspecified), for which the Potency was 1 µM (active).

As for `Oc1ccc(/C=N/N(Cc2ccccc2)c2ccccc2)cc1`, the Potency was 39.8 µM (active).

As for `O=c1cc2nc(-c3ccccc3)nc(SCCOc3ccc(Cl)cc3)n2[nH]1`, the Potency entry was “inactive”.

As to `CCOC(=O)CC1COCCN1C(=O)c1cc(COc2ccc(F)c(F)c2)on1` (stereo unspecified), the Potency entry is “inactive”.

Turning to `Cc1ccc(C(=O)CN2C(=O)NC3(CCc4ccccc43)C2=O)c(C)c1` (stereo unspecified), the activity, negative = inhibition was 3.17% [at 102 µM].

For the molecule `COc1ccc(S(=O)(=O)N2CCOCC2)cc1NC(=O)Cc1c(F)cccc1Cl`, the activity, negative = inhibition is 17.5% [at 12.7 µM].

Regarding `Cc1nc2sc3c(c2c(=O)n1NC(=O)CCl)CCCC3`, the Potency result was “inactive”.

For the molecule `COc1ccc(S(=O)(=O)N(C)CC(=O)NCCCN2CCOCC2)cc1Cl`, the Potency result was “inactive”.

`Cc1ccc(NC(=O)COC(=O)CN2CCCCCC2=O)c(C)c1`: the Potency entry is “inactive”.

With `CCN(CC)S(=O)(=O)c1ccc(Cl)c(C(=O)NC(C)C(c2cccs2)N2CCCC2)c1` (stereo unspecified), the Potency result is “inactive”.

`CCOC(=O)C1CCN(C(=O)C2CCCN(S(=O)(=O)c3ccc(OC)c(Cl)c3)C2)CC1` (stereo unspecified): the Potency entry was “inactive”.

For the molecule `O=C(COc1ccccc1F)NNC(=O)c1ccc(N2CCCCC2)c([N+](=O)[O-])c1`, the Potency entry is “inactive”.
